Assay results from ChEMBL document CHEMBL3988442, “University of Dundee, Small-Polar-MMV Screening Library” (2021).
Hit rate of the full screen: of about 38,000 compounds, about 1,200 (3.2%) showed an effect of 50% or more. The median lay at about -58%. This is one part of a sample in which strong results are shown more often than they occur.

The compounds below were run on Plasmodium falciparum (assay: Calibr Malaria Delayed Death Assay SOP). Conditions: concentration 4.99e-06 (unit not given; other assays of the set use mol/L).
Type: functional, organism-based
Set-up: scale not given: in the data most compounds retested in dose-response had high values

| Compound | Percent Effect [%] |
| --- | --- |
| Cc1ccc(C(CNCc2cccn2C)N2CCOCC2)s1 (stereo unspecified) | -42.34 |
| CC(=O)Nc1nc(CS(=O)(=O)Cc2ccccc2)cs1 | -16.97 |
| Cc1sc2ncnc(N3CCCC3Cn3cccn3)c2c1C (stereo unspecified) | -55.32 |
| CN1C(=O)C(c2cccnc2)CC12CCN(Cc1nccs1)CC2 (stereo unspecified) | -72.15 |
| O=C(NCc1ccccc1)NCC(O)c1cccc(F)c1 (stereo unspecified) | -134.7 |
| Cc1ccnc(NC(=O)C2CCN(CCCn3ccnc3C)CC2)c1 | 23.63 |
| CCNc1ccnc(NC2CCN(CC(N)=O)CC2)n1 | -56.83 |
| CCN1CCCCC1C(=O)N1CCC(OCCOC)CC1 (stereo unspecified) | -112.4 |
| Cc1ncc(C(=O)N2CCCC(n3cccn3)C2)s1 (stereo unspecified) | -29.56 |
| CCc1ccc(S(=O)(=O)N2Cc3c(CN(C)C)nn(C)c3C2)cc1.O=C(O)C(F)(F)F | 62.16 |
| CC(C)C(=O)N1CCN(Cc2cnn(C)c2)CC2(CC(=O)N(C)C2)C1.O=C(O)C(F)(F)F (stereo unspecified) | -69.27 |
| Cn1cc(CN2CC[C@@H](O)[C@@H]2Cc2ccccc2)cn1 | -45.02 |
| Cc1ccnc(N2CCN(C[C@]3(O)CCCN4CCCC[C@@H]43)CC2)c1 | 7.79 |
| O=C(O)C(F)(F)F.O=C(O)C(F)(F)F.O=C(c1ccnnc1)N1CCN(Cc2cccnc2)c2ncccc2C1 | -70.53 |
| Cc1cccc(CN2C[C@@H]3CCCO[C@@H]3[C@H](Nc3ccccn3)C2)n1 | 55.52 |
| Cc1cccc(NC(=O)[C@@H]2CCCN2Cc2nc3ccccc3o2)n1 | -70.67 |
| CCOCc1cncc2c1CCN(C(=O)c1cscn1)C2.O=C(O)C(F)(F)F | -50.24 |
| CCOCCC(=O)Nc1ccnn1-c1ccc(Cl)cc1 | -25.55 |
| O=C(CCc1ccccn1)N1CCCC(N2CCNC2=O)C1 (stereo unspecified) | -153 |
| OC(CN1CCC(c2ccn[nH]2)CC1)c1ccc(F)cc1F (stereo unspecified) | -72.07 |
| O=C(O)C(F)(F)F.O=C(c1cnccn1)N1C[C@@H](OCc2ccncc2)[C@@H]2OCCC[C@@H]21 | -88.13 |
| Cc1c(CN2CCCC(C(=O)Nc3ccccc3)C2)cc(C#N)n1C (stereo unspecified) | 39.8 |

| Compound | Percent Effect [%] |
| --- | --- |
| CCc1nc2n(n1)CC(NCc1cc(OC)c3c(c1)OCCO3)CC2 (stereo unspecified) | -60.23 |
| Cl.Cl.Fc1ccc2c(c1)C1(CCNCC1)CC2NC1CC1 (stereo unspecified) | 82.19 |
| CC[C@H]1CN2CC[C@H]1C[C@@H]2CNCc1ccc(OC)cc1 | 6.891 |
| Cc1[nH]ncc1C(=O)N1CCCC1c1noc(C2CC2)n1 (stereo unspecified) | -58.86 |
| CCOc1cccc(CNc2ccccc2OC)c1O | -50.26 |
| CN1CCN(Cc2ccccc2CNC(=O)c2cc(Br)ccc2F)CC1 | 76.59 |
| CNC(=O)C1CCN(c2nc3nc[nH]c(=O)c3s2)CC1 | -123.8 |
| CSCC(=O)N1CCOC(c2nc(C(C)C)n[nH]2)C1 (stereo unspecified) | -97.79 |
| CCc1ccc2nc(C)cc(C(=O)N[C@@H]3CNC[C@H]3O)c2c1 | -23.23 |
| O=C(CN1CCc2onc(-c3ccccc3F)c2C1)NC1CC1 | -100.2 |
| CN(C)C(=O)CN1CCOCC2(C1)CN(c1ncc(F)cn1)CCO2.O=C(O)C(F)(F)F (stereo unspecified) | -15.1 |
| O=S(=O)(Cc1ccccc1F)NCCCN1CCCCC1 | 18.19 |
| O=C(c1cscn1)N1CCc2ncc(CN3CCOCC3)n2CC1 | -41.39 |
| NC(=O)N1CCC2(CCN(Cc3ccccn3)C2=O)C1.O=C(O)C(F)(F)F (stereo unspecified) | -110.7 |
| CC(C)n1c(=O)c2ccccc2n(CCCN(C)C)c1=O.Cl | 57.86 |
| COCCn1ccnc1C1CCCN(c2cc(OC)nc(N)n2)C1 (stereo unspecified) | -62.62 |
| CN(CC1CCN(CCO)CC1)CC(O)c1ccc(F)cc1 (stereo unspecified) | 68.91 |
| O=C1CCc2cc(-c3csc(CCN4CCOC4=O)n3)c(F)cc2N1 | 10.62 |
| Cc1cc(CN(C)c2nc(-c3ccccn3)nc3c2CCNCC3)n[nH]1 | 68.42 |
| CC(C)(C)OC(=O)N1CCN(C(=O)c2cnn3c2OCCC3)CC1 | -73.8 |
| Cc1cccnc1CNC(=O)N(CCCO)C1CCc2ccccc21 (stereo unspecified) | -23.18 |
| CCN1CCC2(CC1)CC(Nc1ncccn1)CO2 (stereo unspecified) | -15.58 |

| Compound | Percent Effect [%] |
| --- | --- |
| O=C(O)C(F)(F)F.O=C(O)C(F)(F)F.c1cnc(N2CCCC3(CCN(c4ncccn4)C3)C2)nc1 (stereo unspecified) | -228.4 |
| Cc1c(CN2CCCCC2)c(O)n(CCCO)c(=O)c1C#N | -126.8 |
| COC[C@@H]1CCC[C@]12CN(S(=O)(=O)c1cn(C)cn1)CCO2 | -139.4 |
| CCC1CN(CC(=O)N2CCCC2)CCN1CCOC (stereo unspecified) | -62.36 |
| Cn1ccnc1CN1CCCN(C(=O)c2ccc3c(c2)OCO3)CC1 | -109.5 |
| O=C(O)C(F)(F)F.c1ccc(NC[C@@H]2CCC[C@@H]3CN(c4ncccn4)C[C@@H]32)nc1 | 71.6 |
| CC(C)CCN1CCC2(CCCN(c3nncs3)C2)C1.O=C(O)C(F)(F)F (stereo unspecified) | -67.46 |
| Nc1nc2c(c(N3CCC(CCn4cccn4)CC3)n1)CCNCC2 | 0.6794 |
| O=C(O)C(F)(F)F.O=C(O)C(F)(F)F.O=C(c1c[nH]cn1)N1CCC(F)(F)C2(CCN(c3ccccn3)C2)C1 (stereo unspecified) | -115.9 |
| CS(=O)(=O)N1CCCC12CCN(Cc1ccoc1)CC2 | -46.44 |
| CNC(=O)CN(C)CC1(c2ccc(Br)cc2)CC1 | 20.85 |
| Cn1nc(-c2ccccc2)c(Br)c1C(=O)O | -35.19 |
| CN1CC(=O)N(c2ccccc2)CC12CCN(CCO)C2.O=C(O)C(F)(F)F.O=C(O)C(F)(F)F (stereo unspecified) | -19.33 |
| Cc1ccccc1C1(CNCc2cnc(N3CCOCC3)nc2)CC1 | 50.04 |
| O=C(C1CC2(CCNCC2)CN1)N1CCN(c2cccc(Cl)c2Cl)CC1 (stereo unspecified) | 78.29 |
| O=C(O)CC1COCCN1Cc1ccccc1-c1ccccc1 (stereo unspecified) | -118 |
| COCCNc1cc(C)nn2cnnc12 | -138.9 |
| O=C(O)Cn1nc(C2CC2)c2c(-c3cccs3)ccnc21 | -11.75 |
| CCc1ccccc1OCCN1C[C@@H](NS(C)(=O)=O)[C@H](C(C)C)C1 | 45.03 |
| O=C(C1CCC1)N1CCC(=O)N(C2CC2)Cc2cc(F)ccc21 | -6.345 |
| O=C(CNc1cc(-n2cnnn2)ccc1F)Nc1ccccc1Cl | -49.6 |
| Cc1cc(CN2CCC(C3CCN(CCc4ccccc4)CC3)C2)[nH]n1 (stereo unspecified) | 93.56 |

| Compound | Percent Effect [%] |
| --- | --- |
| Cc1cccnc1CNCC1(O)CCCN(CC(C)(C)C)C1=O (stereo unspecified) | -8.334 |
| COc1cc(CN(CCCN(C)C)Cc2ccccn2)cc2c1OCO2.O=C(O)CC(O)(CC(=O)O)C(=O)O | 79.66 |
| CN1C(Cn2cccn2)C[C@@H]2CN(C(=O)c3cccc(C#N)c3)CC[C@@H]21.O=C(O)C(F)(F)F.O=C(O)C(F)(F)F (stereo partly specified) | -96.07 |
| CC1CC(NS(=O)(=O)c2ccc(C(F)(F)F)nc2)C1 (stereo unspecified) | -159.1 |
| CC(C)N1CCC2(CC1)CC(NS(C)(=O)=O)c1ccccc1O2.O=C(O)C(F)(F)F (stereo unspecified) | -16.02 |
| COCCNS(=O)(=O)c1cccc2c1CN(C(=O)c1cc(C)on1)CC2 | -82.56 |
| Cc1noc(C)c1CN1C[C@H](OCC2CC2)[C@H]2COC[C@H]21.O=C(O)C(F)(F)F | -59.49 |
| CCc1ccccc1OCCNCCc1c[nH]cn1 | 69.73 |
| COCC(=O)N1CCC2(CCCN(Cc3cc(OC)ccc3F)C2)C1 (stereo unspecified) | -77.74 |
| NC(=O)NCC1CCCCN1C(=O)c1cc(F)cc(F)c1 (stereo unspecified) | -156.9 |
| COc1cccc(Cl)c1-c1cc(CN)ccc1F | 65.68 |
| Fc1cccc(-n2ccc(CN3CCCCC3Cn3cncn3)n2)c1 (stereo unspecified) | -49.02 |
| COc1ccc(CCNC(C)c2ccc3[nH]c(=O)[nH]c3c2)cc1OC (stereo unspecified) | -75.57 |
| Cc1nc[nH]c1CN(C)CC1CCCN(CCc2ccc(Cl)cc2)C1 (stereo unspecified) | 82.22 |
| Cn1cc(NC(=O)CNC(=O)N2CCN(c3ccc(Cl)cc3)CC2)cn1 | 2.407 |
| CCC(CC)CN1CCN(CC(=O)Nc2cccc3nsnc23)CC1 | -38.36 |
| Cc1cc(C)c2[nH]c(=O)c(CN3CCC(O)(CN(C)C)C3)cc2c1 (stereo unspecified) | 5.101 |
| O=C(CCNCc1cccc2c1OCCCO2)NC1CCCC1 | 12.04 |
| NS(=O)(=O)NCc1cc(-c2ccc(C(F)(F)F)cc2)n[nH]1 | -60.23 |
| CCOc1ccnc(N2CCCN(c3nc(CC)ns3)CC2)n1 | -65.97 |
